According to the supplement of paper PMC10646978:
± gives the standard deviation.

Columns and labels:
Conditions in all cases: modulator concentration 10 µM
[1] = system: RAW-Dual (murine macrophage reporter line); assay: NF-kB reporter (SEAP) activity fold change vs agonist alone; higher = enhanced NF-kB activity
Method in brief: (§1)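 RAW-Dual murine macrophage reporter cells were plated at 50 000 per well in 384-well plates, pin-transferred compound to 10 μM final, and pre-incubated for 1 hour at 37 °C before a PRR agonist was added and the cells incubated overnight. NF-κB activity was read from supernatant SEAP with QUANTI-Blue at 620 nm absorbance, and IRF activity from Lucia luciferase with QUANTI-Luc by luminescence. Each signal was expressed as fold change by dividing by the mean agonist-only control on the same plate. Two replicate plates were averaged, with errors obtained by propagation.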

[2] = system: RAW-Dual (murine macrophage reporter line); assay: IRF reporter (Lucia luciferase) activity fold change vs agonist alone; higher = enhanced IRF activity
Method in brief: as §1

[3] = system: RAW-Dual (murine macrophage reporter line); assay: viability score (confluency relative to resting cells, overnight) (fraction); higher = more viable, active = viable (0.7 or more)
Method in brief: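 Overnight exposure to 10 μM final compound was carried out on RAW-Dual macrophages in 384-well plates. IncuCyte software generated two confluency masks over all wells imaged with IncuCyte. The viability score gives confluency in relation to resting cells. A compound met the cutoff if each mask exceeded 70% of resting cells.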

[4] = agonist: CpG ODN 1826 0.5 ug/mL

Row | SMILES | NF-kB reporter [1, 4] | NF-kB reporter ([1]; agonist: LPS 0.1 ug/mL) | NF-kB reporter ([1]; agonist: MPLA […]) | IRF reporter ([2]; agonist: 3'3'-cGAMP 10 ug/mL) | IRF reporter ([2]; agonist: LPS 0.1 ug/mL) | IRF reporter ([2]; agonist: MPLA […]) | viability score [3]
1 | CCCOc1ccc(CCC(=O)O)cc1 | 1.38 ± 0.33 | 1.08 ± 0.075 | 0.985 ± 0.035 | 1.07 ± 0.23 | 1.11 ± 0.05 | 1.05 ± 0.1 | 1 (active)
2 | Cc1cccc(C)c1OCC(=O)N[C@@H](Cc1ccccc1)[C@@H](O)C[C@H](Cc1ccccc1)NC(=O)[C@H](C(C)C)N1CCCNC1=O | 0.665 ± 0.082 | 0.889 ± 0.058 | 1.24 ± 0.12 | 0.67 ± 0.04 | 1.2 ± 0.071 | 1.37 ± 0.12 | 1.02 (active)
3 | O=c1n(CCNS(=O)(=O)Cc2ccccc2)nc(C2CC2)n1-c1ccccc1 | 1.03 ± 0.052 | 1.08 ± 0.09 | 1.1 ± 0.074 | 1.03 ± 0.063 | 1.26 ± 0.08 | 1.22 ± 0.1 | 1.01 (active)
4 | CCOC(=O)C(=NNc1ccccc1[N+](=O)[O-])C(=O)CSc1ccc(C)cc1 | 0.697 ± 0.046 | 0.789 ± 0.049 | 0.919 ± 0.056 | 0.154 ± 0.0098 | 1.14 ± 0.083 | 1.14 ± 0.12 | 1 (active)
5 | C=Cc1c(C)c2cc3nc(cc4[nH]c(cc5nc(cc1[nH]2)C(C)=C5CCC(=O)O)c(CCC(=O)OC)c4C)[C@@]1(C)C3=CC=C(C(=O)OC)[C@H]1C(=O)OC | 0.419 ± 0.077 | 0.077 ± 0.012 | 0.123 ± 0.0057 | 0.0175 ± 0.0038 | 0.0424 ± 0.018 | 0.0518 ± 0.015 | 0.344 (inactive)
6 | Cc1[nH]c2ccc(Br)cc2c(=O)c1CN1CCOCC1 | 1.06 ± 0.062 | 0.995 ± 0.11 | 0.972 ± 0.027 | 1.01 ± 0.073 | 0.973 ± 0.1 | 0.937 ± 0.16 | 0.995 (active)
7 | COc1ccc(N(CC(=O)N2CCc3ccccc3C2)S(C)(=O)=O)c(OC)c1 | 1.04 ± 0.13 | 1.09 ± 0.093 | 0.913 ± 0.057 | 0.992 ± 0.026 | 1.49 ± 0.28 | 1.13 ± 0.089 | 1.01 (active)
8 | OCc1ccccc1OC1OC(CO)C(O)C(O)C1O (configuration not stated) | 1.13 ± 0.27 | 1.07 ± 0.094 | 1.05 ± 0.069 | 0.889 ± 0.03 | 1.22 ± 0.23 | 1.13 ± 0.19 | 1 (active)
9 | Cc1cc(OCC(O)CN2CCCCC2C)cc(C)c1Cl.Cl (configuration not stated) | 0.79 ± 0.15 | 0.97 ± 0.08 | 0.796 ± 0.048 | 0.955 ± 0.048 | 1.2 ± 0.17 | 1.25 ± 0.23 | 0.923 (active)
10 | Cc1cccc(Nc2ccccc2C(=O)O)c1C | 0.847 ± 0.063 | 0.923 ± 0.13 | 0.962 ± 0.035 | 1.03 ± 0.075 | 1.03 ± 0.092 | 0.98 ± 0.089 | 0.999 (active)
11 | Cc1cnc(Nc2ccc(OCCN3CCCC3)cc2)nc1Nc1cccc(S(=O)(=O)NC(C)(C)C)c1 | 0.769 ± 0.17 | 1.81 ± 0.14 | 2.74 ± 0.12 | 0.0927 ± 0.014 | 0.0391 ± 0.0087 | 0.064 ± 0.028 | 0.0864 (inactive)
12 | CC(=NN1CCN(Cc2cccc3ccccc23)CC1)c1ccc(Br)cc1 | 1.08 ± 0.12 | 1.04 ± 0.071 | 1.08 ± 0.044 | 1 ± 0.13 | 1.05 ± 0.12 | 1.11 ± 0.29 | 1 (active)
13 | COc1ccc(-n2c(C)c([N+](=O)[O-])c3ccc(O)cc32)cc1 | 0.835 ± 0.15 | 1.26 ± 0.1 | 1.34 ± 0.17 | 0.393 ± 0.021 | 0.594 ± 0.089 | 0.601 ± 0.063 | 0.999 (active)
14 | CNCC[C@H](Oc1cccc2ccccc12)c1cccs1.Cl | 0.377 ± 0.037 | 0.925 ± 0.1 | 1.29 ± 0.069 | 1.41 ± 0.1 | 1.16 ± 0.18 | 1.24 ± 0.31 | 0.323 (inactive)
15 | Cc1cc(O)nc(NN)n1 | 1.06 ± 0.087 | 1.01 ± 0.062 | 1.02 ± 0.033 | 0.983 ± 0.054 | 0.971 ± 0.13 | 0.861 ± 0.13 | 0.999 (active)
16 | O=C1CCCc2[nH]ccc21 | 1.03 ± 0.12 | 1.03 ± 0.11 | 1.01 ± 0.092 | 1.02 ± 0.084 | 1.04 ± 0.094 | 0.998 ± 0.21 | 0.999 (active)
